# Source: PubChem (National Center for Advancing Translational Sciences (NCATS))
# Sampled rows, rich in hits. Any-hit rate of the full collection: about 21%.
# Pf growth 48h – P. falciparum growth inhibition at 48 hours (one generation); P. falciparum luciferase growth in erythrocytes, 48 h; Potency, µM (top dose mostly 28.7 µM), inactives show at the top dose activity change, negative = inhibition, hits mostly inhibitors; hit rate 5.9% among 310,000; AID 504832; note: potency is the fitted concentration of half-maximal effect; % is set by controls: 0 for no effect and ±100 for the full control effect
#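 Firefly luciferase activity from engineered P. falciparum reports growth; inhibitors lower the luminescent signal. Cultures contained 2% hematocrit erythrocytes at 0.1% final parasitemia.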
# Shiga inhibitor – blocks Shiga toxin action in Vero cells; Vero cells, Shiga toxin protein synthesis inhibition reporter; inhibition, % at 38.7 µM; hit rate 9.2% among 290,000; in the data active = inhibition mostly above about 28%, no sharp cut-off; inactive = mostly below about 43%; note: 0% is about no effect
# Cycloheximide cs – affects cycloheximide protein synthesis inhibition readout, counter-screen. cell reporter, cycloheximide protein synthesis inhibition counterscreen. max response, %. hit rate 12% among 300,000. AID 2314; in the data active = max response mostly above about 13%, no sharp cut-off; inactive = mostly below about 14%; note: read at 38.3 µM for the half of the compounds with a filed dose; 0% is about no effect
# Pf growth 96h – P. falciparum growth inhibition at 96 hours; hit rate 6.9% among 320,000; AID 504834; P. falciparum luciferase reporter growth, 96 h; Potency, µM (doses to about 28.7 µM), for inactives: top-dose activity change, negative = inhibition, actives largely listed as inhibitors; note: potency is the fitted concentration of half-maximal effect; % is set by controls: 0 for no effect and ±100 for the full control effect
#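 P. falciparum expressing integrated firefly luciferase, in erythrocytes at 2% hematocrit, 0.05% parasitemia, incubated with compounds 96 h at 37 C, 5% CO2. Growth inhibition read as loss of luminescence; two-generation exposure targets delayed-death apicoplast inhibitors.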
# NS1 inh – blocks influenza NS1 protein function; Potency, µM (doses to about 46.1 µM), without a hit: at the top dose activity, positive = more growth; hit rate 0.4% among 270,000; AID 2326; calls by dose curve; note: potency is the fitted concentration of half-maximal effect; actives are rising curves; nearly all actives have a fitted effect of over 50% in size
#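 Growth recovery, yeast-based: influenza A NS1 expressed in S. cerevisiae causes slow growth, and suppressors are detected by OD600. The parent strain without NS1 is used as positive control.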
# Active calls of the source: *; i = inactive; u = inconclusive; x = no result shown; + = active, no number. Unless noted, calls come from the whole dose curve; as a rule, active = well fitted inhibition curve with a large enough effect; inconclusive = small, poorly fitted or top-dose-only effect, or another doubt; inactive = no such curve, though single readings can be large or run the other way.
SMILES,Pf growth 48h,Shiga inhibitor,Cycloheximide cs,Pf growth 96h,NS1 inh
O=C(NC(NC(=S)Nc1c(Cl)cc(Cl)cc1Cl)C(Cl)(Cl)Cl)OCc1ccccc1 (stereo unspecified),u,-15.9,-1.3,-28.3%,-2.4%
COc1ccc(-c2nc(C#N)c(NCC3CCCO3)o2)cc1OC (stereo unspecified),1.0%,10.5,22.7*,18.2%,-14.6%
CN(C(=O)Cn1cc(C(F)(F)F)ccc1=O)c1c(N)n(Cc2ccccc2)c(=O)[nH]c1=O,-4.4%,-1.0,1.2,19.0%,1.6%
COc1cccc(-n2ccnc2SCC(=O)Nc2ccccc2F)c1,u,31.8,14.3,13.9%,x
COc1ccc2c(c1OC)C(=O)N(c1cccc(C)c1)C2=O,12.1%,56.0,43.4*,0.0%,-53.4%
COc1ccc(Cn2c(O)c(/C=N/NC(=O)c3ccncc3)c(=O)[nH]c2=O)cc1,13.0%,-6.1,-3.0,18.8%,-6.4%
O=C(N/N=C/c1ccccn1)c1cc(C2CC2)nc2ccccc12,-6.7%,1.9,-8.0,u,-13.2%
O=C(NCc1ccccc1)c1csc2c1CCCC2,5.6%,30.6,20.1,51.2%,x
COc1ccccc1Nc1nc(-c2ccc3c(c2)NC(=O)CO3)cs1,0.0%,48.2,20.0*,0.0%,6.4%
O=C(NC(=S)Nc1ccc(CN2CCOCC2)cc1)c1ccc(-c2ccc(Cl)cc2)o1,4.7%,17.0,-1.5,u,1.0%
O=P(O)(Cc1ccccc1)Cc1ccccc1,-15.7%,x,-0.9,u,12.1%
Cc1ccc(-c2cc(C(=O)N/N=C/c3c(C)nn(C)c3C)c3ccccc3n2)cc1C,x,48.6,19.0*,u,-46.9%
Cc1ccc(C(=O)NCC(=O)NC2CCCCCC2)cc1,16.6%,25.5*,+,u,1.4%
O=C(Nc1ccon1)c1csc2c1CCCC2,3.6%,30.0,2.2,x,-5.6%
O=C1C(=O)N(Cc2ccncc2)C(c2cccc(O)c2)/C1=C(\O)c1ccc2c(c1)OCCO2 (stereo unspecified),49.8%,78.1*,32.0*,73.2%,6.9%
CCCCOC(=O)c1ccc(NC(=O)/C=C/c2cccs2)cc1,19.5%,52.7*,40.7*,-11.9%,-56.2%
Cc1c(O)c2c3c(cccc3c1O)C(=O)N(c1ccccc1)C2=O,u,-6.2,-3.0,10.4µM*,-22.8%
Cc1c(C(=O)NCc2ccc3c(c2)OCO3)oc2ccc(S(=O)(=O)N3CCC(C)CC3)cc12,9.28µM*,3.5,-3.0,57.9%,-2.4%
COc1ccc(NC(=O)Oc2ccccc2)cc1Cl,12.8%,12.5,1.2,14.7µM*,6.0%
CCNC(=S)NNC(=O)c1csc(C(C)C)c1,198.5%,77.0*,51.2*,145.6%,-3.2%
N#C/C(=C\C1=C(N2CCOCC2)C(=C/c2cccc([N+](=O)[O-])c2)/CC1)C(=O)Nc1ccccc1F,u,-6.7,-5.2,9.28µM*,-7.4%
Cc1ccc(Cn2cc(C(=O)c3ccc(F)cc3)c(=O)c3cc4c(cc32)OCCO4)cc1,-25.0%,0.0,-2.8,11.7µM*,3.5%
O=C(Nc1cnn(Cc2ccc(Cl)cc2)c1)c1cccs1,4.65µM*,-0.8,10.3,6.57µM*,-42.5%
Cc1cc(C)n(S(=O)(=O)c2ccccc2[N+](=O)[O-])n1,u,-20.0,1.3,3.1%,-14.8%
CCCOC(=O)c1ccc(NC(=O)C(CC)CC)cc1,88.8%,70.2*,40.5*,1.5%,-5.1%
SMILES,Pf growth 48h,Shiga inhibitor,Cycloheximide cs,Pf growth 96h,NS1 inh
CC(NS(=O)(=O)c1ccc(OCC(=O)NCc2ccncc2)cc1)c1ccccc1 (stereo unspecified),-7.1%,-11.2,9.2,u,9.6%
Cn1ncc(Cl)c(Oc2ccc(C(C)(C)C)cc2)c1=O,-23.8%,-3.9,20.3*,u,-21.5%
O=C(N/N=C/c1ccc[nH]1)c1ccc(O)cc1,66.6%,100.7*,27.5*,10.4µM*,2.9%
N#Cc1nc(Cc2cccc3ccccc23)oc1NCc1ccco1,u,-10.0,-3.9,u,-87.5%
CCCS(=O)(=O)N1CCC(C(=O)NCCN2CCC(Cc3ccccc3)CC2)CC1,4.15µM*,1.4,6.2,1.8%,-1.9%
O=C(CC1C(=O)NCCN1Cc1c(F)cccc1Cl)NCCCn1cccn1 (stereo unspecified),3.7%,10.5,-0.8,2.8%,0.9%
COc1ccc(NC(=S)NC(=O)/C=C/c2cccs2)cc1,-8.2%,22.3,13.8,-5.9%,x
CCOC(=O)C1(CCOc2ccccc2)CCN(Cc2ccc(O)c(OC)c2)CC1,11.7µM*,-27.7,-4.0,-24.3%,6.9%
CSc1nsc(SC)c1NC(=O)OCCc1ccccn1,6.9%,22.5,2.6,x,4.9%
O=C(Nc1nc(-c2ccncc2)cs1)c1ccc(F)cc1,0.0%,-6.5,5.7,26.2%,10.0%
CCOc1ccc2[nH]c(=O)c(CN(CCN3CCCC3)C(=S)Nc3ccccc3OC)cc2c1,-17.2%,-6.6,-5.3,32.9%,-6.1%
Oc1ccc(O)cc1,-12.2%,x,x,u,-6.2%
CCOC(=O)C1(CCOc2ccccc2)CCN(Cc2ccc(F)c(OC)c2)CC1,-65.4%,-0.3,0.7,14.7µM*,-19.2%
Cc1ccc(OCCN2CCN(C(=O)CCC(=O)Nc3nnc(CC(C)C)s3)CC2)cc1,11.7µM*,-5.2,0.7,0.329µM*,-7.0%
CN(C)CCNC(=O)c1ccc2c(=O)n(Cc3ccc(Cl)cc3)c(=S)[nH]c2c1,u,-0.3,12.3,22.2%,-0.4%
CN(CC(=O)Nc1ccccc1Cl)C(=O)c1ccc(-c2cccc(C(F)(F)F)c2)o1,2.08µM*,x,x,0.415µM*,x
CCc1ccc(C2=C/C(=C/c3cccnc3)C(=O)O2)cc1,30.4%,1.4,1.0,-58.5%,-24.4%
COCc1cc(Sc2ccc(Cl)cc2)nc(-c2ccccc2)n1,u,-13.1,-1.5,0.0%,-2.7%
COc1ccccc1/C=N/NC(=O)c1cccc(NC(=O)c2ccccc2Cl)c1,-12.2%,30.2,11.4,u,-33.9%
C/C(=N\NC(=O)COc1ccccc1[N+](=O)[O-])c1cccs1,74.5%,65.7*,43.3*,29.6%,x
Cn1c(SCc2nc(-c3ccc(Cl)cc3)no2)nnc1-c1cccs1,x,22.2,10.0,-9.4%,11.6%
CCCCNC(=S)NNC(=O)c1csc(C(C)C)c1,37.4%,29.9*,16.5,165.8%,-3.8%
O=C(Nc1cccc(Cl)c1)Nc1ccc(Cl)cn1,x,-7.1,7.2,x,-7.7%
Cc1nc2ccccn2c1C(=O)NNC(=S)Nc1ccc(Cl)cc1,-4.3%,19.3*,-1.0,-13.6%,-16.9%
Cc1cccc(Cn2c(C)nc3c(N)c(C)c(C)cc32)c1,10.4µM*,-12.3,-3.3,u,x
O=C(O)c1c[nH]c2c(ccc3[nH]cc(C(=O)O)c(=O)c32)c1=O,x,x,x,x,-6.2%
